Data from PubChem BioAssay (EPA / NIEHS).
“And” between values parts separate entries of the source, which are not always exact repeats. Identical values can stand only once. Some structures have more than one record in an assay (separate samples or runs), and their calls can disagree. The source made the active and inactive calls. Rule for the calls: active = hit-call score of the fitted dose curve at least 0.9, where 1 is the maximum; inactive = score below 0.9.

Columns and labels:
[1] = target: Bile acid receptor (Homo sapiens) (UniProt Q96RI1); assay: ATG_IR1_CIS: Attagene CIS-FACTORIAL HepG2 Assay for human Nuclear Receptor Subfamily 1 Group H Member 4 (NR1H4), IR1 submotif (AID 2282946); conditions: IR1 reporter transcription, actives raise or lower the signal
Sequence of Bile acid receptor (Homo sapiens) (Q96RI1 whole entry, looked up): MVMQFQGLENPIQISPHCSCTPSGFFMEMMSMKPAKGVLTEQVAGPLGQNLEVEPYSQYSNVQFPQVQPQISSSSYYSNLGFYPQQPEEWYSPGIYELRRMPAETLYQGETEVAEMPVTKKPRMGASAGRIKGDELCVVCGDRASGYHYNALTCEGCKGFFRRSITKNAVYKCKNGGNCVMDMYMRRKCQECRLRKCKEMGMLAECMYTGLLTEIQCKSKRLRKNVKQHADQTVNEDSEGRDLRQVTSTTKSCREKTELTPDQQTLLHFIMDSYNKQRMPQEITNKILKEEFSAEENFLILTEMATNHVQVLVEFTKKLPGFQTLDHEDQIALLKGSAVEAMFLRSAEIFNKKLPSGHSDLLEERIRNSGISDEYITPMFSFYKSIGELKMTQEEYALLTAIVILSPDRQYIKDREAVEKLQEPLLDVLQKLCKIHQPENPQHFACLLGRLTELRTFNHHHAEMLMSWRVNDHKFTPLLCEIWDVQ
Summary of the method: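 Transient MRTU transfection, HepG2; 24 h dosing; RNA → RT-PCR → 6-FAM primer extension → HpaI digest → capillary electrophoresis fluorescence. Gain/loss of signal fitted relative to DMSO.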

[2] = ATG_GRE_CIS: Attagene CIS-FACTORIAL HepG2 Assay for human Glucocorticoid Response Elements (GRE) (AID 2282947); conditions: HepG2 GRE cis-reporter, Attagene multiplex mRNA; actives raise or lower the signal
Summary of the method: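 HepG2 cells transiently transfected with multiple cis-promoter reporter units measure endogenous TF activity; 24 h compound exposure. Reporter mRNA quantified by RT-PCR, FAM labelling, HpaI digestion and capillary electrophoresis; bidirectional fit vs DMSO baseline.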

[3] = ATG_ISRE_CIS: Attagene CIS-FACTORIAL HepG2 Assay for human Interferon Regulatory Factor 1 (IRF1) binding to an Interferon-Stimulated Response Element (ISRE) (AID 2282948); conditions: HepG2 ISRE cis-reporter (Attagene), mRNA transcription readout; actives raise or lower the signal
Summary of the method: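 Cell-based cis-reporter assay; HepG2; 24 h exposure; reporter mRNA by RT-PCR plus capillary electrophoresis fluorescence; activity in either direction scored relative to DMSO.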

[4] = ATG_M_32_CIS: Attagene CIS-FACTORIAL HepG2 Assay for M32 Transcription Factor (Internal Marker) (AID 2282949); conditions: HepG2 Attagene cis-factorial M32 reporter, mRNA; actives raise or lower the signal;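 note: background control marker of the multiplexed CIS panel rather than a real target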
Summary of the method: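 Internal background marker read-out: RT-PCR/capillary electrophoresis fluorescence of reporter transcripts from transiently transfected HepG2 cells after 24 h chemical exposure. Activity fitted bidirectionally relative to DMSO negative control.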

[5] = ATG_M_06_CIS: Attagene CIS-FACTORIAL HepG2 Assay for M06 Transcription Factor (Internal Marker) (AID 2282950); conditions: HepG2 Attagene CIS-FACTORIAL M06 internal marker reporter; actives raise or lower the signal
Summary of the method: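 Measured 24 h post-dosing in transiently transfected HepG2 cells, this internal-marker endpoint reports reporter mRNA via RT-PCR with fluorescent primer extension and capillary electrophoresis. DMSO served as negative control and baseline for bidirectional fitting.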

[6] = target: Hypoxia-inducible factor 1-alpha (Homo sapiens) (UniProt Q16665); assay: ATG_HIF1a_CIS: Attagene CIS-FACTORIAL HepG2 Assay for human Hypoxia Inducible Factor 1 (HIF1A) (AID 2282951); conditions: HepG2 Attagene cis-factorial HIF1a reporter transcription; actives raise or lower the signal
Sequence of Hypoxia-inducible factor 1-alpha (Homo sapiens) (Q16665 whole entry, looked up): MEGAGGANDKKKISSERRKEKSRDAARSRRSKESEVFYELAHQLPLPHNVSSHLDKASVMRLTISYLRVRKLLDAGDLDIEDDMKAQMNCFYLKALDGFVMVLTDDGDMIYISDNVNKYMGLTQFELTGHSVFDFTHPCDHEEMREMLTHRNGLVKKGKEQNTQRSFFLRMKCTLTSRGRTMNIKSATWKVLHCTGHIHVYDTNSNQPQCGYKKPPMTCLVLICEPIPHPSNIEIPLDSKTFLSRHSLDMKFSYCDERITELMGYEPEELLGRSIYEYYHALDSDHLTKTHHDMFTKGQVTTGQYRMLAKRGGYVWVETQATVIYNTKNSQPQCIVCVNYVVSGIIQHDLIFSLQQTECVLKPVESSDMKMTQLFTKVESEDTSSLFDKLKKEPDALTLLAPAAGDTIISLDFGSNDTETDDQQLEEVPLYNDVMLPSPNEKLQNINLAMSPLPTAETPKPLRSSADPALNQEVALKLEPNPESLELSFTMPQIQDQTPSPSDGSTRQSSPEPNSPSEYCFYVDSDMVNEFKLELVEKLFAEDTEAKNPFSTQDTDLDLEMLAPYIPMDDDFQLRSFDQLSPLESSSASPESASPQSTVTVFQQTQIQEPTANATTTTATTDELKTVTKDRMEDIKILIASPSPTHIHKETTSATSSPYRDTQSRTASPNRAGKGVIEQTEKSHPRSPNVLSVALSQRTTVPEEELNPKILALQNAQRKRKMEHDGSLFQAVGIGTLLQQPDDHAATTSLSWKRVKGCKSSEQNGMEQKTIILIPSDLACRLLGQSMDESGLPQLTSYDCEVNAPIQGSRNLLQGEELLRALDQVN
Summary of the method: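 Dosed 24 h, transfected HepG2 cells yielded total RNA whose reporter transcripts were RT-PCR-amplified and sized by capillary electrophoresis using fluorescent labelling; DMSO defined baseline, with gain and loss of signal both fitted.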

[7] = target: Hepatocyte nuclear factor 6 (Homo sapiens) (UniProt Q9UBC0); assay: ATG_HNF6_CIS: Attagene CIS-FACTORIAL HepG2 Assay for human Hepatocyte Nuclear Factor 6 (HNF6) (AID 2282952); conditions: HepG2 Attagene cis-factorial HNF6 reporter transcription; actives raise or lower the signal
Sequence of Hepatocyte nuclear factor 6 (Homo sapiens) (Q9UBC0 whole entry, looked up): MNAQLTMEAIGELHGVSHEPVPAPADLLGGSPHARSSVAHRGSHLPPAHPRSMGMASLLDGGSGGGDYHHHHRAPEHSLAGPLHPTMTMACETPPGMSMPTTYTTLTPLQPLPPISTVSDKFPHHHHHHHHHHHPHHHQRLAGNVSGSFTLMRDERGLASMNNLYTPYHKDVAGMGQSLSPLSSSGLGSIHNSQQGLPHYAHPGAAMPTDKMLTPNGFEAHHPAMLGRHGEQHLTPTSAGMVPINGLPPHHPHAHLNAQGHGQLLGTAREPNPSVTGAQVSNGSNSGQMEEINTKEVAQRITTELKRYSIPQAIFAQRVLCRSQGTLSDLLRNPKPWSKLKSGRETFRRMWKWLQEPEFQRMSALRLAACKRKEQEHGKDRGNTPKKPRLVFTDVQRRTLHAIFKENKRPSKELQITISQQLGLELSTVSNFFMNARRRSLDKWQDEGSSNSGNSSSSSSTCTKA
Summary of the method: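 HepG2 cells transiently transfected with cis-element-driven multiple reporter transcription units, dosed 24 h; reporter mRNA quantified by RT-PCR, FAM primer extension, HpaI digestion and capillary electrophoresis; bidirectional fit versus DMSO baseline.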

[8] = ATG_MRE_CIS: Attagene CIS-FACTORIAL HepG2 Assay for human Metal Responsive Element (MRE) (AID 2282954); conditions: HepG2 MRE cis-reporter transcription, Attagene multiplex; actives raise or lower the signal
Summary of the method: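 HepG2 cells transiently transfected with multiple cis-element reporter units measure endogenous MTF1-driven transcription. After 24 h compound exposure, reporter mRNA is quantified by RT-PCR with 6-FAM labelling, HpaI digestion and capillary electrophoresis; bidirectional fits versus DMSO.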

[9] = ATG_PBREM_CIS: Attagene CIS-FACTORIAL HepG2 Assay for human Phenobarbital-responsive Enhancer Module (PBREM) (AID 2282955); conditions: HepG2 PBREM cis-reporter, Attagene multiplexed transcription; actives raise or lower the signal
Summary of the method: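 Transfected liver-derived HepG2 cells exposed 24 h; PBREM reporter transcript quantified via RT-PCR and capillary electrophoresis, with activity in either direction referenced to DMSO.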

[10] = target: Heat shock factor protein 1 (Homo sapiens) (UniProt Q00613); assay: ATG_HSE_CIS: Attagene CIS-FACTORIAL HepG2 Assay for human Heat Shock Transcription Factor 1 (HSE) (AID 2282953); conditions: HepG2 HSE cis-reporter, Attagene RNA transcription; actives raise or lower the signal
Sequence of Heat shock factor protein 1 (Homo sapiens) (Q00613 whole entry, looked up): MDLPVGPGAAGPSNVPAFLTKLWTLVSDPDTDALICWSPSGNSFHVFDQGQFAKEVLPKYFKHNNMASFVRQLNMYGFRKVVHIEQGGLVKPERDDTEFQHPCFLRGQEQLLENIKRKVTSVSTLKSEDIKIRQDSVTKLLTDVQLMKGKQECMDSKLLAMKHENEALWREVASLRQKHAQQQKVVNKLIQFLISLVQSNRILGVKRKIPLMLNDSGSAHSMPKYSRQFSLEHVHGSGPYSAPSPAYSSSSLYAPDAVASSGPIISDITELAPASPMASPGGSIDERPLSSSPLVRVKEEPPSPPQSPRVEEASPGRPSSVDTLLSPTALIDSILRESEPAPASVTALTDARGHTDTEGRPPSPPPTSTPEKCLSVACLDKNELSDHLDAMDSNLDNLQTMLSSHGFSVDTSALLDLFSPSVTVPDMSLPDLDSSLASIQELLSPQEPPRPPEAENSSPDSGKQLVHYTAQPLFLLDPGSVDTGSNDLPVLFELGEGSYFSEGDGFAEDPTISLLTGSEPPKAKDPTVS
Summary of the method: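 Reporter mRNA induction in HepG2 is measured 24 h after dosing, using transiently transfected multiplexed cis-regulated reporter units. Signal comes from capillary electrophoresis of labelled RT-PCR products, with DMSO as negative control.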

Measured: AC50

Cc1occc1C(=O)Nc1ccc(C(=O)N2CCC(F)(F)/C(=C\C(=O)N3CCC(N4CCCCC4)CC3)c3ccccc32)cc1
active: [2] 57.8 µM | [3] 34.5 µM | [7] 49.8 µM | [8] 23.7 µM
not listed: [10]
inactive: all other assays above

NCc1cccc(C2CCN(C(=O)c3ccc(C#Cc4ccccc4F)o3)CC2)c1
active: [3] 19.4 µM | [10] 17.2 µM | [8] 9.13 µM | [9] 18 µM
inactive: all other assays above

Cc1ccc2oc(CN(Cc3ccccc3)C(=O)Nc3c(F)cc(F)cc3F)c(-c3ccc(Cl)cc3)c2c1
not listed: [9]
inactive: all other assays above

CCCCCCCCCCCCO
not listed: [2]
inactive: all other assays above

Cc1cccc2ccccc12
not listed: [2]
inactive: all other assays above

CCCCCCCC[Si](OCC)(OCC)OCC
active: [2] 127 µM | [6] 57.3 µM and 26.4 µM
inactive: [2] | [4] | [5] | [6] | [7] | [10] | [8]

O=c1ccc2ccccc2o1
not listed: [2]
inactive: all other assays above

CCCOC(=O)c1cc(O)c(O)c(O)c1
active: [6] 65.1 µM
not listed: [3]
inactive: all other assays above

Cc1cc(F)ccc1-c1cc(N2CC[C@@H](O)[C@H]2CO)ncc1N(C)C(=O)C(C)(C)c1cc(C(F)(F)F)cc(C(F)(F)F)c1
not listed: [3]
inactive: all other assays above

C[C@]12CC[C@@H]3c4ccc(O)cc4CC[C@H]3[C@@H]1CCC2=O
not listed: [2] | [9]
inactive: all other assays above

Oc1ccccc1
not listed: [2] | [3] | [10]
inactive: all other assays above

OCCO
active: [6] 51.2 µM
not listed: [2]
inactive: all other assays above

CCCCCCCCCCCO
not listed: [2] | [3] | [10]
inactive: all other assays above

CO[C@H]1/C=C/O[C@@]2(C)Oc3c(C)c(O)c4c(O)c(c(/C=N/N5CCN(C)CC5)c(O)c4c3C2=O)NC(=O)/C(C)=C\C=C\[C@H](C)[C@H](O)[C@@H](C)[C@@H](O)[C@@H](C)[C@H](OC(C)=O)[C@@H]1C
inactive: [4] | [5] | [7] | [10] | [8] | [9]

C[C@]12CC[C@@H]3c4ccc(O)cc4CC[C@H]3[C@@H]1CC[C@H]2O
inactive: [2] | [3] | [4] | [5] | [7] | [10] | [8] | [9]
active: [8] 24.8 µM

CN(C)c1ccc(C(=C2C=CC(=[N+](C)C)C=C2)c2ccc(N(C)C)cc2)cc1
inactive: [2] | [5] | [6] | [7]
active: [1] 2.87 µM | [4] 2.03 µM | [10] 6.63 µM | [8] 4.28 µM | [9] 5.8 µM

O=C(OCCCCCCOC(=O)c1ccccc1)c1ccccc1
not listed: [3]
inactive: all other assays above

CCCCCCCCCC(=O)O
not listed: [1] | [3] | [9]
inactive: all other assays above

CC(=O)N1CCN(c2ccc(OC[C@H]3CO[C@](Cn4ccnc4)(c4ccc(Cl)cc4Cl)O3)cc2)CC1
active: [1] 48.5 µM | [10] 55.6 µM | [8] 33.9 µM
not listed: [3] | [6]
inactive: all other assays above

O=C(O)c1ccccc1-n1cc(C(=O)O)c(=O)c2cc(Nc3c(F)cc(F)cc3Cl)c(Cl)cc21
not listed: [3]
inactive: all other assays above

Oc1ccc2ccccc2c1
inactive: [2] | [3] | [4] | [5] | [6] | [7] | [10] | [8]
active: [3] 100 µM

CCCCCCCCN(C)CCCCCCCC
not listed: [1] | [3]
inactive: all other assays above

Clc1ccccc1C(c1ccccc1)(c1ccccc1)n1ccnc1
active: [10] 19.1 µM | [8] 15 µM | [9] 11.1 µM
not listed: [3] | [6]
inactive: all other assays above

CN(C[C@@H](CC[N+]12CCC(C3CCCCC3)(CC1)CC2)c1ccc(Cl)c(Cl)c1)C(=O)c1cc(C(F)(F)F)cc(C(F)(F)F)c1
not listed: [3]
inactive: all other assays above

c1ccc2ccccc2c1
active: [7] 100 µM
inactive: [1] | [4] | [5] | [6] | [7] | [10] | [8]

O=CCCCC=O
not listed: [3]
inactive: all other assays above

CCCCOC(=O)CC(CC(=O)OCCCC)(OC(C)=O)C(=O)OCCCC
inactive: [1] | [2] | [4] | [5] | [6] | [7] | [10] | [9]
active: [8] 27.2 µM and 20.7 µM | [9] 26.6 µM

CCN(Cc1cccc(S(=O)(=O)O)c1)c1ccc(C(=C2C=CC(=[N+](CC)Cc3cccc(S(=O)(=O)O)c3)C=C2)c2ccccc2S(=O)(=O)[O-])cc1
not listed: [2]
inactive: all other assays above

CC(O)CC(C)(C)O (stereo not drawn)
not listed: [1] | [9]
inactive: all other assays above

c1ccc2n[nH]nc2c1
not listed: [1]
inactive: all other assays above

CC1(C)NC(=O)N(c2ccc([N+](=O)[O-])c(C(F)(F)F)c2)C1=O
not listed: [2] | [6]
inactive: all other assays above

Cc1ncc(CO)c(CO)c1O
not listed: [2] | [6] | [9]
inactive: all other assays above

CC(C)(O)c1ccc(CNC(=O)c2cccnc2Oc2ccc3nonc3c2)cc1
active: [9] 33.4 µM
not listed: [1] | [3]
inactive: all other assays above

O=C1O[C@H]([C@@H](O)CO)C(O)=C1O
not listed: [1] | [3]
inactive: all other assays above

CC[C@@H]1C[C@H](N(Cc2cc(C(F)(F)F)cc(C(F)(F)F)c2)C(C)=O)c2cc(C(F)(F)F)ccc2N1C(=O)OC(C)C
active: [9] 0.181 µM
not listed: [1]
inactive: all other assays above

O=C1c2ccccc2C(=O)N1CCc1noc(-c2ccc(CN3CCCCCC3)s2)n1
active: [6] 51.2 µM | [8] 84.5 µM | [9] 24.1 µM
not listed: [2]
inactive: all other assays above

Cc1c2ccccc2c(C)c2c1ccc1ccccc12
active: [1] 6.62 µM | [4] 55.3 µM
not listed: [3]
inactive: all other assays above

CCCCCCCCOc1ccc(C(=O)c2ccccc2)c(O)c1
not listed: [2]
inactive: all other assays above

O=C=NCCCCCCN=C=O
not listed: [2]
inactive: all other assays above

CN1C(=O)CC[C@H]1c1cccnc1
inactive: [4] | [5] | [7] | [10] | [8] | [9]

CCCCCc1ccc(N)cc1
active: [6] 2.57 µM | [8] 46 µM
inactive: [4] | [5] | [6] | [7] | [10] | [8] | [9]
